Among the data in PubChem BioAssay are inhibition values, retold here.

Experiment [1] relates to Botulinum neurotoxin type F light chain protease (Clostridium botulinum). The experiment is described as follows: Clostridium botulinum type F light chain protease inhibitors, microsphere substrate cleavage, validation (AID 588459). Particulars: multiplex microsphere protease substrate cleavage assay, flow cytometry; at 10 µM; hits give high values. In general terms: In flow cytometry, cells or beads pass a laser one at a time.

Experiment [2] concerns the target Botulinum neurotoxin type A (Clostridium botulinum) (UniProt P0DPI0). As to the kind of experiment: BoNT/A light chain protease inhibitors, biochemical, multiplex microsphere flow cytometry, validation set (AID 588460). Particulars: at 10 µM, hits give high values.
Experiment [3] has as its target Lethal factor (Bacillus anthracis) (UniProt P15917). The experiment is described as follows: Bacillus anthracis lethal factor inhibition, microsphere flow cytometry protease assay, validation at 10 µM (AID 588461). The settings on record: multiplex microsphere protease cleavage assay, hits give high values.

A number with no mark means an inactive call. Calls of active or inactive are those of the source. How the calls were made is not given here.

Chain of Botulinum neurotoxin type A (Clostridium botulinum) (P0DPI0 whole entry, looked up): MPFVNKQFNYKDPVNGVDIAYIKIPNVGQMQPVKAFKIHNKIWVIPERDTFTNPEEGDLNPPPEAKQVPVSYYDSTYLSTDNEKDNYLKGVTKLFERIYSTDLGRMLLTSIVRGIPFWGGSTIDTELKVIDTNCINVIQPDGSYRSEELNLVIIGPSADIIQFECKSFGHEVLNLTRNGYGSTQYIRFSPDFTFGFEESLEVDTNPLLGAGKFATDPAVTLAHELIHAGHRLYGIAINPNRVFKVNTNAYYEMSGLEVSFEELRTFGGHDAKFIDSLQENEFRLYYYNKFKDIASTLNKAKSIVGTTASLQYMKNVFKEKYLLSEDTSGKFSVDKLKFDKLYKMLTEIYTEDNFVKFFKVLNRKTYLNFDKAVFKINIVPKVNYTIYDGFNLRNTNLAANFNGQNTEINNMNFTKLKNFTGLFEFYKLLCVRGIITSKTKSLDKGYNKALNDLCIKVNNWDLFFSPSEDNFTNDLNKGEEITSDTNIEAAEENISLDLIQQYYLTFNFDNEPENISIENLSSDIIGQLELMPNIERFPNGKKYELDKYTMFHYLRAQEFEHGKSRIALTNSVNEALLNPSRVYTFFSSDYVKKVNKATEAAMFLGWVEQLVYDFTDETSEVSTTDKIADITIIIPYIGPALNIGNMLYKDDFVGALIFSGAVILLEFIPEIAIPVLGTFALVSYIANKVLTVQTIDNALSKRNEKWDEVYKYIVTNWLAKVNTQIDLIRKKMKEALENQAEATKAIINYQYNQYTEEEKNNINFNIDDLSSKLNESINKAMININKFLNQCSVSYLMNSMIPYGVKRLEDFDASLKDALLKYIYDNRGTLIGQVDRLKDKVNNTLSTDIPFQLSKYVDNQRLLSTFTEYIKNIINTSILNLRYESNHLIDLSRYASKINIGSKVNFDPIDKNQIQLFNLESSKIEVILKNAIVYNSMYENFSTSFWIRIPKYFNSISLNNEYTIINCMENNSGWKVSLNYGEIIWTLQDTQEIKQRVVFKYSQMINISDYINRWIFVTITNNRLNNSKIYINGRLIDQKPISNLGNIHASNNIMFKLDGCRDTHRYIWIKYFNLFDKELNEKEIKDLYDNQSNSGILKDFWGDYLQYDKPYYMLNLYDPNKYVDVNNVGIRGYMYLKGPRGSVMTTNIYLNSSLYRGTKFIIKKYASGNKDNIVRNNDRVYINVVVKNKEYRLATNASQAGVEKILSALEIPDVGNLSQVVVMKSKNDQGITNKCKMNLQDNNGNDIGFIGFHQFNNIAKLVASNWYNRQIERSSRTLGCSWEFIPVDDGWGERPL
Chain of Lethal factor (Bacillus anthracis) (P15917 whole entry, looked up): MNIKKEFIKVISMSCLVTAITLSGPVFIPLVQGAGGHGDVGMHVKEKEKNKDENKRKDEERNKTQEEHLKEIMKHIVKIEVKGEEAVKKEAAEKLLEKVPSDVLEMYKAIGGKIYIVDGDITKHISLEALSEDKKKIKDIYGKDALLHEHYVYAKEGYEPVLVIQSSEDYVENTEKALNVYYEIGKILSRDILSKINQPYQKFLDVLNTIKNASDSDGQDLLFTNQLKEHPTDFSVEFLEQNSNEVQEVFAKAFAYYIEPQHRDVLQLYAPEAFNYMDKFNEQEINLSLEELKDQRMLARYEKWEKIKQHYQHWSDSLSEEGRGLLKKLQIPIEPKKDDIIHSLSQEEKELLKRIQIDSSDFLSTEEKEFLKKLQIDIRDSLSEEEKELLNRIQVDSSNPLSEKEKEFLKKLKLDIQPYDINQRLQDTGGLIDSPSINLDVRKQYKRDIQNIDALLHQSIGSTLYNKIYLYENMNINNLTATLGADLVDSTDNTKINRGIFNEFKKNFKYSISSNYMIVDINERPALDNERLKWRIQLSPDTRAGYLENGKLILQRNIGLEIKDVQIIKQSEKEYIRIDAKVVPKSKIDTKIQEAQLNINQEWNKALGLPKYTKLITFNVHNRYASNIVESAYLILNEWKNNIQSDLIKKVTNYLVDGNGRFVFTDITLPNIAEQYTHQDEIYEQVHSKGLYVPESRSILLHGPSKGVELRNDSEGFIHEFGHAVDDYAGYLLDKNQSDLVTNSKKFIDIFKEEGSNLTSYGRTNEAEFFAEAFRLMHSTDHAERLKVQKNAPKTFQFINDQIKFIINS

In general, inhibition refers to the drop in the measured response relative to a control, in per cent. `Cn1c(=O)c2nc3ccccc3nc2n(C)c1=O`: the inhibition in experiment [1] is -0.9%; in experiment [2] it was 0.5%; in experiment [3], -5.4%.
`CC(=O)CSc1ncnc2c1cnn2-c1ccccc1`: the inhibition in experiment [1] is 2.3%; in experiment [2], 0.8%; in experiment [3], -1.6%.
The matching figures for `COc1ccc(-c2cc(C(=O)N3CCOCC3)c3cc(C)ccc3n2)cc1`: -8.2%, -2.6% and 2.3%.
Turning to `C/C(=N\NC(=O)C1(C)CC1(Br)Br)c1ccc([N+](=O)[O-])cc1` (stereo not given), the figures for the inhibition in experiment [1], in experiment [2] and in experiment [3] were 2.6%, 0.4% and -7.9%, respectively.
In the same order, the values of `O=C(COc1ccc2c(-c3ccccc3)cc(=O)oc2c1)NCc1cccs1` are -0.2%, -0.1% and -6%.
In the same order, the values of `O=C(O)c1cc(-c2ccccc2)nc2ccccc12` are -1.1%, -0.1% and -9.8%.
The matching figures for `O=[N+]([O-])c1ccc2cn[nH]c2c1`: 2.9%, -0.5% and 4%.
In the case of `CC(=O)OCC(OC(C)=O)C(OC(C)=O)C(OC(C)=O)C(=O)Nc1cccc(C)c1` (stereo not given), the inhibition is 3.7% in experiment [1], 1.2% in experiment [2] and 3.1% in experiment [3].
As to `CC(C)(Sc1cc(C(C)(C)C)c(O)c(C(C)(C)C)c1)Sc1cc(C(C)(C)C)c(O)c(C(C)(C)C)c1`, the figures for the inhibition in experiment [1], in experiment [2] and in experiment [3] were 0%, -2.2% and -7.4%, respectively.
In the same order, the values of `CCN(CC)CCNC(=O)c1cc(Cl)c(N)cc1OC` are -1.3%, -0.2% and 0%.
In the same order, the values of `COc1cc(C(=S)N(C)C)ccc1O` are -3.2%, -0.9% and -2%.
With `CNCCCN1c2ccccc2CCc2ccccc21`, the values for the inhibition in experiment [1], in experiment [2] and in experiment [3] were -0.9%, -0.6% and 3.8%, respectively.
The matching figures for `C/C(=N/N1CCN(Cc2cccc3ccccc23)CC1)c1cccnc1`: 6.2%, -0.9% and -4%.
On to `NC(N)=NC(=O)Cc1c(Cl)cccc1Cl`, for which the results for the inhibition in experiment [1], in experiment [2] and in experiment [3] were -3.3%, -1.8% and -3.1%, respectively.
The matching figures for `COc1ccccc1OCC(O)COC(N)=O` (stereo not given): -3.8%, -1.3% and -6.8%.
The matching figures for `CC(C)=CCC(C)(C)/C=N/NC(N)=O`: 1.8%, 0.6% and 10.3%.
With `COc1cccc(CC2CC(=O)N(c3ccc4c(C)cc(=O)oc4c3)C2=O)c1` (stereo not given), the figures for the inhibition in experiment [1], in experiment [2] and in experiment [3] were 3.1%, -0.1% and 4.1%, respectively.
In the same order, the values of `CCOc1ccc(C(=O)/C=C/c2cc(OC)c(OC)c(OC)c2)cc1` are 0.5%, -0.5% and 4.5%.
As to `CC(=O)N(CCC1(c2ccc(C)cc2)CCOC(C(C)C)C1)Cc1ccco1` (stereo not given), the inhibition is -5.3% in experiment [1], 0% in experiment [2] and -7.5% in experiment [3].
In the same order, the values of `CCOCC(=O)Nc1ccccc1C(=O)N1CCOCC1` are 32.5% (active), 14.3% and 6.3%.
The matching figures for `CC(=O)C1=C(NC(=O)c2ccc(C(F)(F)F)cc2)C[C@@H]2[C@H]1C2(C)C`: 2%, 1.5% and -1%.
The matching figures for `Cc1ccc(-n2cc(CNCCN3CCOC3=O)c(-c3ccc(F)cc3)n2)cc1`: -3.2%, 1.5% and -7.8%.
With `CCc1ccc(/C=C2\Oc3cc(OC(=O)N4CCOCC4)ccc3C2=O)cc1`, the inhibition in experiment [1] was 0.7%; in experiment [2], -0.2%; in experiment [3], 0.7%.
Regarding `Cc1ccc2[nH]c3c(=O)n(CCc4cnc[nH]4)cnc3c2c1`, the inhibition in experiment [1] is -6.6%; in experiment [2], -0.7%; in experiment [3], -10.5%.
Turning to `Nc1ccc2nc(Cc3ccccc3)[nH]c2c1`, the results for the inhibition in experiment [1], in experiment [2] and in experiment [3] were -12.8%, -5.2% and -74.5%, respectively.
Take `O=C(O)CCSc1nc2ccccc2s1`: the inhibition in experiment [1] is -0.7%; in experiment [2] it was -1.2%; in experiment [3] it was -9.8%.
The matching figures for `CCCCOn1c(C)c(C(C)=O)c2c3no[n+]([O-])c3ccc21`: 1.9%, 0.2% and -1.9%.
In the same order, the values of `CC12CCC(C(=O)N(CCC#N)CCC#N)(CC1=O)C2(C)C` (stereo not given) are 2.1%, -1.2% and 1.5%.
Turning to `CC(C)(S)[C@@H](N)C(=O)O`, the figures for the inhibition in experiment [1], in experiment [2] and in experiment [3] were 2.9%, -0.8% and 1.1%, respectively.
For the compound `C[N+](C)(C)CCOP(=O)(O)OP(=O)([O-])OC[C@H]1O[C@@H](n2ccc(N)nc2=O)[C@H](O)[C@@H]1O`, the figures for the inhibition in experiment [1], in experiment [2] and in experiment [3] were 6%, 0.6% and 8.1%, respectively.
